# Screening results: PubChem BioAssay, National Center for Advancing Translational Sciences (NCATS)
# TRHR ag = qHTS for Small Molecule Agonists and Allosteric Enhancers of Human TRH Receptor: Primary Screen for Agonists; activation, % at 2 µM; Thyrotropin-releasing hormone receptor (Homo sapiens), P34981; 360,000 tested, 0.18% active; AID 493084, 2011; TRHR cells, calcium flux fluo-8, FDSS agonist mode; note: 0% is about no effect
#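 In this calcium-flux screen, cells bearing human TRHR are dye-loaded with fluo-8, baselined for 10 cycles, then exposed to library compounds; positive kinetic calcium responses during the agonist phase mark hits, with TRH as control.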
# TRHR enhancer = qHTS for Small Molecule Agonists and Allosteric Enhancers of Human TRH Receptor: Primary Screen for Enhancers | enhancement, % at 2 µM | Thyrotropin-releasing hormone receptor (Homo sapiens), P34981 | 360,000 tested, 0.66% active | TRHR cells, fluo-8 calcium fluorescence, EC20 TRH enhancement; in the data active = enhancement above about 30%; note: 0% is about no effect
#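 Enhancer read-out: after compound pinning and an initial kinetic agonist-mode read, an EC20 of TRH (10 nM final) was injected and fluo-8 calcium signal (Ex 480/Em 530) followed at 1 s/cycle for 100 cycles in TRHR-expressing cells.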
# D1 potentiator = Potentiators of Human D1 Dopamine Receptor: qHTS | HEK293 TREx D1 cells, calcium flux, dopamine EC20 potentiation | potentiation, % at 10 µM | 360,000 tested, 0.036% active | AID 504651, 2011; in the data active = potentiation above about 30%; note: 0% is about no effect
# Target sequence (P21728 whole entry, looked up): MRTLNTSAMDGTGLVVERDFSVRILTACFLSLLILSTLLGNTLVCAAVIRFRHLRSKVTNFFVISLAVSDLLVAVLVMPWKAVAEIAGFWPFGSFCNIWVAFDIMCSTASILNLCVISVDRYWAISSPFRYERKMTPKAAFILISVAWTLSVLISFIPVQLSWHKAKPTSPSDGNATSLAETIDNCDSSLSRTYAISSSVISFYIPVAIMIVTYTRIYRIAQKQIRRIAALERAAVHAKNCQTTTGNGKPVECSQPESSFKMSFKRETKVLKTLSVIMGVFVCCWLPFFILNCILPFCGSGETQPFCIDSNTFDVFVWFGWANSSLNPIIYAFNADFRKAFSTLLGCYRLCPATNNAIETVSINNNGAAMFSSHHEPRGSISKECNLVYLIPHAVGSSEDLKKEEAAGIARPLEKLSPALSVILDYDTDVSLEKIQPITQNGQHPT
# D1 antagonist = Antagonist of Human D 1 Dopamine Receptor: qHTS; D(1A) dopamine receptor (Homo sapiens), P21728; HEK293 TREx D1 cells, calcium flux, dopamine EC80; hits give low values; AID 504652, 2011; activity change, negative = inhibition, % at 10 µM; 360,000 tested, 3.2% active; in the data active = activity change below about -30%; note: % is set by controls: 0 for no effect and ±100 for the full control effect
#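 Using tetracycline-induced force-coupled D1 Hek293 cells and a calcium dye, signals were followed for 180 s after compound, then for 180 s after EC80 dopamine, to detect inhibitors.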
# D1 agonist = Allosteric Agonists of the Human D1 Dopamine Receptor: qHTS | AID 504660, 2011 | HEK293 T-REx D1 cells, calcium flux, agonist mode | activation, % at 2 µM | 360,000 tested, 1% active | D(1A) dopamine receptor (Homo sapiens), P21728; note: 0% is about no effect
#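 Tetracycline-induced HEK293 TREx D1 cells, force-coupled to calcium signalling, were dye-loaded with a no-wash calcium kit. Compound was pin-added after a 10 s baseline. Fluorescence was read kinetically at 1 cycle/s for 180 s, with calcium rises flagged as agonism.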
# The depositor's hits bear a star; . = not tested or not shown; ! = repeats disagree. The list is not random: actives were taken first. Their share in the collection is about 4.6%. Cut-off read from the data, not from the text of the source, unless noted: active = activation above about 30%; inactive = the rest.
SMILES,TRHR ag,TRHR enhancer,D1 potentiator,D1 antagonist,D1 agonist
Brc1ccc(NC2=Nc3ccccc3CC2)cc1,2.9,-1.1,-5.6,-30.0*,1.9
C[C@H](NC(=O)C1CCN(S(=O)(=O)c2ccccc2)CC1)C(=O)NCc1ccc(Cl)c(Cl)c1,-0.2,-14.7,-5.3,-9.3,1.6
COc1ccc(N2CCN(C(=O)c3cc(-c4ccc(C)c(F)c4)on3)CC2)cc1,-0.2,-1.1,-1.8,-16.7,9.7
Cc1cc(NS(=O)(=O)c2ccc(NC(=O)c3c(F)c(F)c(F)c(F)c3F)cc2)nc(C)n1,0.3,1.3,-7.9,-48.8*,3.2
C/C(=N\Nc1ccc(S(=O)(=O)Nc2ccccc2)cc1[N+](=O)[O-])c1ccncc1,0.2,0.9,-3.9,-32.1*,0.6
Cc1ccccc1NC(=O)CCC(=O)N/N=C/c1ccncc1,3.0,-2.5,-2.8,-40.5*,11.3
O=C(COc1ccc(Cl)cc1)N1CCN(c2ccc([N+](=O)[O-])c(N3CCCCC3)c2)CC1,0.0,0.0,-2.4,-31.1*,3.2
COc1ccccc1NC(=O)c1cc2c(=O)oc3ccc(C)cc3c2s1,0.4,5.4,-2.7,0.7,1.0
COc1ccc(C(CNC(=O)CNC(=O)c2ccccc2Cl)N2CCCC2)cc1 (stereo not given),0.0,12.9,-5.8,4.5,0.0
COc1ccc(OCc2cc(C(=O)N(C)Cc3nccn3C)no2)c2ccccc12,-0.8,-3.5,-1.4,-39.6*,1.5
C#CCOc1ccc(C2C(C(=O)OC)=C(C)NC3=C2C(=O)c2ccccc23)cc1OCC (stereo not given),-1.5,6.9,1.1,3.6,0.4
CCOC(=O)Cc1ccc(NC(=O)N2CC(C)Oc3ccc(Cl)cc32)cc1 (stereo not given),0.7,11.2,0.1,6.9,1.6
Cc1ccc(S(=O)(=O)N/N=C/c2c[nH]c3ccccc23)cc1,-0.2,4.3,-7.7,-49.0*,9.2
NNC(=O)CCC(=O)Nc1ccccc1,-0.6,-7.9,-7.0,-32.8*,0.8
CCS(=O)(=O)c1nc(NC(C)=O)n[nH]1,-0.5,3.7,-4.4,-45.7*,5.3
CNC(=S)N(CCc1c(C)[nH]c2ccc(Cl)cc12)Cc1cccnc1,-0.5,15.3,-9.8,-25.0,30.6*
COc1ccccc1NC(=O)CSc1nnc(-c2ccc(C)cc2)o1,0.0,-4.8,-10.2,-82.3*,1.1
CCOC(=O)c1c(C)oc2nc(C)nc(NCc3cccc(Cl)c3)c12,0.4,14.3,1.8,8.6,3.0
Cc1ccc(/C=C/C(=O)Nc2ccc([N+](=O)[O-])cc2)o1,-0.6,-2.4,-4.4,-46.3*,20.5
O=[N+]([O-])c1ccc(-n2ccnc2)cc1,0.5,0.0,-9.2,-38.3*,1.6
O=C(CCCN1C(=O)C2CC=CCC2C1=O)Nc1cccc(F)c1 (stereo not given),0.4,3.0,-9.8,-1.0,3.9
CCOc1ccc(S(=O)(=O)N(C)c2ccc(OCC(=O)N3c4ccc(C)cc4C4CN(C)CCC43)cc2)cc1 (stereo not given),0.1,5.2,-6.2,-40.5*,1.2
O=C(NCc1ccco1)c1ccc2c(c1)N(Cc1ccc(Cl)cc1)CCS2,-0.2,-1.8,-7.8,-37.1*,1.6
C=CCNc1ncnc2c1cnn2-c1ccc(C)cc1C,-1.1,11.4,4.3,17.2,-0.5
COc1ccc(N(CC(=O)Nc2c(C)n(C)n(-c3ccccc3)c2=O)S(=O)(=O)c2ccc(F)cc2)cc1,0.1,-1.6,-2.5,8.0,3.0
SMILES,TRHR ag,TRHR enhancer,D1 potentiator,D1 antagonist,D1 agonist
Cc1cccc(C)c1OCC(=O)NCC1(N2CCOCC2)CCCCC1,-2.3,2.0,-0.2,-1.0,2.5
N#C/C(=C(/O)c1ccc(Br)s1)c1nc2ccccc2[nH]1,0.7,-6.1,-6.8,-44.7*,4.0
COC(=O)c1sc(S(=O)(=O)N2CCC(C(N)=O)CC2)c(C(=O)OC)c1C,0.7,9.2,-1.4,-20.1,1.3
Cn1cccc1/C=C(\C#N)C(N)=S,0.7,0.1,-0.9,17.1,1.1
COC(=O)c1ccccc1NC(=O)CN1C(=O)COc2ccc(Cl)cc21,-0.1,-1.8,-5.8,-2.7,-1.3
CCOc1ccc(CNC(=O)C2CCN(C(=O)N3CC(C)Oc4ccccc43)CC2)cc1 (stereo not given),-0.5,-1.5,1.0,-38.0*,1.5
CCCCOc1ccc(Cn2c(=O)oc3ccccc32)cc1,0.5,-4.2,-4.2,-39.4*!,3.5
CN(C)CCNC(=O)c1cc2c(s1)-c1ccccc1OC2,-0.1,19.2,-8.2,-53.5*,121.8*
COc1ccc(C(CNC(=O)CNC(=O)c2cccc(Cl)c2)N2CCCC2)cc1 (stereo not given),-0.1,2.8,.,-37.4*,4.9
O=C1CCC(C(=O)OC(C(=O)Nc2cc(Cl)cc(Cl)c2)c2ccccc2)=NN1 (stereo not given),0.2,11.2,1.9,42.5,4.5
COc1cc(CNC(C)(C)CO)cc(Br)c1OCc1ccc(Cl)cc1,1.2,-6.7,-6.5,-6.4,33.8*
O=C(NCc1cccnc1)c1nnc(Cc2ccc(F)cc2)o1,0.0,-7.3,-4.5,-2.2,0.9
Cc1cc(C)c(S(=O)(=O)NCC(c2ccco2)N2CCOCC2)c(C)c1 (stereo not given),-0.1,2.4,1.1,.,-4.3
COc1ccc(-c2nc(CSc3nnc(C)n4c3cc3sccc34)c(C)o2)cc1,-1.6,7.4,-3.8,-11.8,-1.3
COC(=O)CCCC(=O)N1CCCC(CCC(=O)NCc2ccc(F)c(F)c2)C1 (stereo not given),-0.5,7.0,-5.8,-43.9*,8.5
O=C(CN1C(=O)COc2ccc(S(=O)(=O)N3CCCCCC3)cc21)N1CCN(c2ccc(Cl)cc2)CC1,-1.3,14.3,-0.9,6.2,-1.4
CCc1ccc(C2=C(C)C(N3CCC(C(=O)Nc4ccc(F)cc4)CC3)=NS2(=O)=O)cc1,0.4,-1.6,-6.1,0.3,-0.4
COc1ccc(Br)cc1CSC(=N)N,-1.2,2.5,-4.9,-5.8,22.1
Cc1sc(NC(=O)C2CCCCC2C(=O)O)c(C(N)=O)c1-c1ccccc1 (stereo not given),0.1,3.8,4.5,8.0,3.4
Cc1ccc(Nc2nc3ccccc3c3nnc(C)n23)c(C)c1,-0.5,-0.4,5.3,13.1,4.5
COC(=O)c1[nH]c2cccc(OC)c2c1NC(=O)CCN1CCC(C(N)=O)CC1,-0.2,0.8,-2.3,-14.0,-0.7
COc1ccc(C(=O)Nc2nnc(SCC(=O)Nc3ccc(NC(C)=O)cc3)s2)c(OC)c1,0.1,4.5,-2.5,-1.5,3.2
CCOc1ccc(N2CC(c3nc4ccccc4n3Cc3cccc(Cl)c3)CC2=O)cc1 (stereo not given),0.5,-0.3,1.3,-33.6*,2.7
CC1=CN2C(=N)/C(=C\c3cn(CCCOc4ccccc4)c4ccccc34)C(=O)N=C2S1,6.2,-6.4,-5.1,-20.8,30.8*
COc1ccc(C2N3CC4(C)CN2CC(C)(C3)C4O)cc1 (stereo not given),0.6,4.7,-0.5,3.4,2.8
